Assays:
Assay in all cases: log2 ratio of Biotin-Ahx-Ub-VS probe labelling (fragment/DMSO); higher = less target engagement (more negative = stronger competition), active = hit call of the paper (q ≤ 0.05, log2 ratio ≤ -1)
Settings in all cases: compound concentration: 200 uM; treatment time: 3 h
[1] = molecular target: USP34 (UniProt Q70CQ2)
Method in brief: (§1)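 Average log2 ratios of fragment over vehicle were obtained by unpaired t-test from global-median-normalised Spectronaut label-free quantities. Proteins with ≥2 unique peptides were included. HEK293T lysate (495 µg per sample) was treated in triplicate with fragment at 200 µM or vehicle for 3 h, then with Biotin-Ahx-Ub-VS at 0.5 µM final for 1 h, and labelled DUBs were NeutrAvidin-enriched and run by diaPASEF LC-MS/MS.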

[2] = molecular target: T1, USP36 (UniProt Q9P275)
T1 sequence (whole entry): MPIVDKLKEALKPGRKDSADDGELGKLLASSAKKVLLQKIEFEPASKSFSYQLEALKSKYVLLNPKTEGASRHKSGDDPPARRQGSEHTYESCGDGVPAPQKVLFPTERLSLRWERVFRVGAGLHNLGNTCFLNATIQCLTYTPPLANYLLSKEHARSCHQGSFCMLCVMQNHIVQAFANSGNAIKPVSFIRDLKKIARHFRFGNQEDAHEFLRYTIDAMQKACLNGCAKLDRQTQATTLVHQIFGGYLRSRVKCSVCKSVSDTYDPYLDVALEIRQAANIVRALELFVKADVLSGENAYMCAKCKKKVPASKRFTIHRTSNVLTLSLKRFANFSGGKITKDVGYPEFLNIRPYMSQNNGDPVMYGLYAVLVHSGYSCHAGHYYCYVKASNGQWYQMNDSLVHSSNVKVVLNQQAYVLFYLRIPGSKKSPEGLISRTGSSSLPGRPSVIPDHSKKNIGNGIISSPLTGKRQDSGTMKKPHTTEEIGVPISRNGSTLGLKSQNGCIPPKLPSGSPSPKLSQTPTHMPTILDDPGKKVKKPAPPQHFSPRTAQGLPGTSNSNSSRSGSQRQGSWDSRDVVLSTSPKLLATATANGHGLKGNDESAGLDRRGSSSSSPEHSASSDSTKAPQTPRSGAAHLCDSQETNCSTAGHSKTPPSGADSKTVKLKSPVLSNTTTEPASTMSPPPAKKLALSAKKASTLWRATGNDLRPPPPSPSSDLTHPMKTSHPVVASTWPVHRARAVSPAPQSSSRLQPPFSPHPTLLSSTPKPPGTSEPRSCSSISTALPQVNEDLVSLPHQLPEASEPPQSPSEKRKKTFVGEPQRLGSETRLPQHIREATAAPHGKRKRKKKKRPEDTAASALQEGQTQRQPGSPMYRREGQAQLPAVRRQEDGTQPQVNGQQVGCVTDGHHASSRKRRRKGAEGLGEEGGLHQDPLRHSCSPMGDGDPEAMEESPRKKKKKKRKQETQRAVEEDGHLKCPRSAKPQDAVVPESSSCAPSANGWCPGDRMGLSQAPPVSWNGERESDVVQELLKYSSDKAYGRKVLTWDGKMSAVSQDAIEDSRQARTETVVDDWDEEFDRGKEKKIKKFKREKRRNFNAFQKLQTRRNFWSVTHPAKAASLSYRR
Method in brief: as §1

[3] = molecular target: T2, USP38 (UniProt Q8NB14)
T2 sequence (whole entry): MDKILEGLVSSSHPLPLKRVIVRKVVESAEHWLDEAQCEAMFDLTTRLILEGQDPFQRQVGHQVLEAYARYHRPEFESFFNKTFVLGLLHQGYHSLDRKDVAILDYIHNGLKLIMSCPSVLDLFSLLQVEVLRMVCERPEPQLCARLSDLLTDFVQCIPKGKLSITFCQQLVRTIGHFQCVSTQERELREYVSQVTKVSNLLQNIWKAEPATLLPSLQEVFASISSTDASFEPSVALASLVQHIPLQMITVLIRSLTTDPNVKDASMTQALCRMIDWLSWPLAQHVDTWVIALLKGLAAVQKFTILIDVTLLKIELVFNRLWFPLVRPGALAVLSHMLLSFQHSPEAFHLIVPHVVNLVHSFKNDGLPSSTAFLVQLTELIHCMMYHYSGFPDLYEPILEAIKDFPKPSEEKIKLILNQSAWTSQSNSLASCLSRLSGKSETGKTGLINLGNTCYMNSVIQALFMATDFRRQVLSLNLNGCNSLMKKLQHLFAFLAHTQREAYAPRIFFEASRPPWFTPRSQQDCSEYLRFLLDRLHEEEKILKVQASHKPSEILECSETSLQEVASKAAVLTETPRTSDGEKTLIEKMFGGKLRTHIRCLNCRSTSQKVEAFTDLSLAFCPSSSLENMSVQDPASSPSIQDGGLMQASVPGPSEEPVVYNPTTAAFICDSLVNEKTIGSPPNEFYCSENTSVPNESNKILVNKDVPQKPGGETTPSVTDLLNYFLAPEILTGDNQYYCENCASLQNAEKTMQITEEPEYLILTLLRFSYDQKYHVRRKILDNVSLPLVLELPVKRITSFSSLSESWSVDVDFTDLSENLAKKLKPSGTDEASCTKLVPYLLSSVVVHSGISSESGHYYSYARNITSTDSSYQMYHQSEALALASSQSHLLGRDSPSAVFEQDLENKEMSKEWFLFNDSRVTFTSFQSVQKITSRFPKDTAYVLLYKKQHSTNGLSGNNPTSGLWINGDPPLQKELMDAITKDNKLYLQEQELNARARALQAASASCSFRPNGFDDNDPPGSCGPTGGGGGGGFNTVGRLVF
Method in brief: as §1

[4] = molecular target: T3, USP39 (UniProt Q53GS9)
T3 sequence (whole entry): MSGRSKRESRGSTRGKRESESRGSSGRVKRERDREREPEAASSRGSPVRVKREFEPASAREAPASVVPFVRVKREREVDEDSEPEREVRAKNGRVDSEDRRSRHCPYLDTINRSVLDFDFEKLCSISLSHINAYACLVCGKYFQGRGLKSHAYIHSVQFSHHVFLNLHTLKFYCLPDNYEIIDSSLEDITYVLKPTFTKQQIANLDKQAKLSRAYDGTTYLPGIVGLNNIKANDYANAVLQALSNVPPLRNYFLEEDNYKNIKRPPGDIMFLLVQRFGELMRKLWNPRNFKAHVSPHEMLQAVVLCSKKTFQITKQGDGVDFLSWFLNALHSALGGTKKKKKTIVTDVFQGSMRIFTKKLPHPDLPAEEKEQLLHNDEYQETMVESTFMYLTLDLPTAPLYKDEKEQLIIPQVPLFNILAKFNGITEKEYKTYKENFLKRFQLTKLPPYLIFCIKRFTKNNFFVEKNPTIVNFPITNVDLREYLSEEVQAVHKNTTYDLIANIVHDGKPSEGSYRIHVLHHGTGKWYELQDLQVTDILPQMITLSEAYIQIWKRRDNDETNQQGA
Method in brief: as §1

[5] = molecular target: T4, USP4 (UniProt Q13107)
T4 sequence (whole entry): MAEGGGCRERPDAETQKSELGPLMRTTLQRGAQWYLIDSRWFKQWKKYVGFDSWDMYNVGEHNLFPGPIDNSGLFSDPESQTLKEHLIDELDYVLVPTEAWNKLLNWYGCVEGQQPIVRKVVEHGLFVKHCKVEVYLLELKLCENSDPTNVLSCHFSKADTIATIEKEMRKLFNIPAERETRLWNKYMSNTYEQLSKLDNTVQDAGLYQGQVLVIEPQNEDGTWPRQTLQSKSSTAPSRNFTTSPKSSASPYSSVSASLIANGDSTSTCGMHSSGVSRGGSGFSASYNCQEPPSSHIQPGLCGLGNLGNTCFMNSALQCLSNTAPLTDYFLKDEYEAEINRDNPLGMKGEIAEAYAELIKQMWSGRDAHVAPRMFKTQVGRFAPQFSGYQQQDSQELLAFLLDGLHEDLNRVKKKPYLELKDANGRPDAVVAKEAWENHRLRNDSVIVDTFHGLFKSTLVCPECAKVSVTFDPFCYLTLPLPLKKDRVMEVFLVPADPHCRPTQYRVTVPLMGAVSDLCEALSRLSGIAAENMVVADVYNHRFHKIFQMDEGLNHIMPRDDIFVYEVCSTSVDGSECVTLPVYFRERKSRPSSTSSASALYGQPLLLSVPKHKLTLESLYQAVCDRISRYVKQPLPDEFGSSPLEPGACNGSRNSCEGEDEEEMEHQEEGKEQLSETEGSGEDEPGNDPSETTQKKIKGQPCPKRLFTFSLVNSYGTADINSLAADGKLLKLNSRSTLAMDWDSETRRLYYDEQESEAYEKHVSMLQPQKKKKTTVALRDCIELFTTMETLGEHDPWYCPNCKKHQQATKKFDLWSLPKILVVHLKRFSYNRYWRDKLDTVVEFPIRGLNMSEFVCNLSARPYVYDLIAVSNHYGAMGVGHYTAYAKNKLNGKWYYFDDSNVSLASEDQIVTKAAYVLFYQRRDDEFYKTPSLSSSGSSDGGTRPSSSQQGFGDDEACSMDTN
Method in brief: as §1

Measured: log2 ratio of Biotin-Ahx-Ub-VS probe labelling

Sequence of USP34 (Q70CQ2 whole entry, the tested form may be a part): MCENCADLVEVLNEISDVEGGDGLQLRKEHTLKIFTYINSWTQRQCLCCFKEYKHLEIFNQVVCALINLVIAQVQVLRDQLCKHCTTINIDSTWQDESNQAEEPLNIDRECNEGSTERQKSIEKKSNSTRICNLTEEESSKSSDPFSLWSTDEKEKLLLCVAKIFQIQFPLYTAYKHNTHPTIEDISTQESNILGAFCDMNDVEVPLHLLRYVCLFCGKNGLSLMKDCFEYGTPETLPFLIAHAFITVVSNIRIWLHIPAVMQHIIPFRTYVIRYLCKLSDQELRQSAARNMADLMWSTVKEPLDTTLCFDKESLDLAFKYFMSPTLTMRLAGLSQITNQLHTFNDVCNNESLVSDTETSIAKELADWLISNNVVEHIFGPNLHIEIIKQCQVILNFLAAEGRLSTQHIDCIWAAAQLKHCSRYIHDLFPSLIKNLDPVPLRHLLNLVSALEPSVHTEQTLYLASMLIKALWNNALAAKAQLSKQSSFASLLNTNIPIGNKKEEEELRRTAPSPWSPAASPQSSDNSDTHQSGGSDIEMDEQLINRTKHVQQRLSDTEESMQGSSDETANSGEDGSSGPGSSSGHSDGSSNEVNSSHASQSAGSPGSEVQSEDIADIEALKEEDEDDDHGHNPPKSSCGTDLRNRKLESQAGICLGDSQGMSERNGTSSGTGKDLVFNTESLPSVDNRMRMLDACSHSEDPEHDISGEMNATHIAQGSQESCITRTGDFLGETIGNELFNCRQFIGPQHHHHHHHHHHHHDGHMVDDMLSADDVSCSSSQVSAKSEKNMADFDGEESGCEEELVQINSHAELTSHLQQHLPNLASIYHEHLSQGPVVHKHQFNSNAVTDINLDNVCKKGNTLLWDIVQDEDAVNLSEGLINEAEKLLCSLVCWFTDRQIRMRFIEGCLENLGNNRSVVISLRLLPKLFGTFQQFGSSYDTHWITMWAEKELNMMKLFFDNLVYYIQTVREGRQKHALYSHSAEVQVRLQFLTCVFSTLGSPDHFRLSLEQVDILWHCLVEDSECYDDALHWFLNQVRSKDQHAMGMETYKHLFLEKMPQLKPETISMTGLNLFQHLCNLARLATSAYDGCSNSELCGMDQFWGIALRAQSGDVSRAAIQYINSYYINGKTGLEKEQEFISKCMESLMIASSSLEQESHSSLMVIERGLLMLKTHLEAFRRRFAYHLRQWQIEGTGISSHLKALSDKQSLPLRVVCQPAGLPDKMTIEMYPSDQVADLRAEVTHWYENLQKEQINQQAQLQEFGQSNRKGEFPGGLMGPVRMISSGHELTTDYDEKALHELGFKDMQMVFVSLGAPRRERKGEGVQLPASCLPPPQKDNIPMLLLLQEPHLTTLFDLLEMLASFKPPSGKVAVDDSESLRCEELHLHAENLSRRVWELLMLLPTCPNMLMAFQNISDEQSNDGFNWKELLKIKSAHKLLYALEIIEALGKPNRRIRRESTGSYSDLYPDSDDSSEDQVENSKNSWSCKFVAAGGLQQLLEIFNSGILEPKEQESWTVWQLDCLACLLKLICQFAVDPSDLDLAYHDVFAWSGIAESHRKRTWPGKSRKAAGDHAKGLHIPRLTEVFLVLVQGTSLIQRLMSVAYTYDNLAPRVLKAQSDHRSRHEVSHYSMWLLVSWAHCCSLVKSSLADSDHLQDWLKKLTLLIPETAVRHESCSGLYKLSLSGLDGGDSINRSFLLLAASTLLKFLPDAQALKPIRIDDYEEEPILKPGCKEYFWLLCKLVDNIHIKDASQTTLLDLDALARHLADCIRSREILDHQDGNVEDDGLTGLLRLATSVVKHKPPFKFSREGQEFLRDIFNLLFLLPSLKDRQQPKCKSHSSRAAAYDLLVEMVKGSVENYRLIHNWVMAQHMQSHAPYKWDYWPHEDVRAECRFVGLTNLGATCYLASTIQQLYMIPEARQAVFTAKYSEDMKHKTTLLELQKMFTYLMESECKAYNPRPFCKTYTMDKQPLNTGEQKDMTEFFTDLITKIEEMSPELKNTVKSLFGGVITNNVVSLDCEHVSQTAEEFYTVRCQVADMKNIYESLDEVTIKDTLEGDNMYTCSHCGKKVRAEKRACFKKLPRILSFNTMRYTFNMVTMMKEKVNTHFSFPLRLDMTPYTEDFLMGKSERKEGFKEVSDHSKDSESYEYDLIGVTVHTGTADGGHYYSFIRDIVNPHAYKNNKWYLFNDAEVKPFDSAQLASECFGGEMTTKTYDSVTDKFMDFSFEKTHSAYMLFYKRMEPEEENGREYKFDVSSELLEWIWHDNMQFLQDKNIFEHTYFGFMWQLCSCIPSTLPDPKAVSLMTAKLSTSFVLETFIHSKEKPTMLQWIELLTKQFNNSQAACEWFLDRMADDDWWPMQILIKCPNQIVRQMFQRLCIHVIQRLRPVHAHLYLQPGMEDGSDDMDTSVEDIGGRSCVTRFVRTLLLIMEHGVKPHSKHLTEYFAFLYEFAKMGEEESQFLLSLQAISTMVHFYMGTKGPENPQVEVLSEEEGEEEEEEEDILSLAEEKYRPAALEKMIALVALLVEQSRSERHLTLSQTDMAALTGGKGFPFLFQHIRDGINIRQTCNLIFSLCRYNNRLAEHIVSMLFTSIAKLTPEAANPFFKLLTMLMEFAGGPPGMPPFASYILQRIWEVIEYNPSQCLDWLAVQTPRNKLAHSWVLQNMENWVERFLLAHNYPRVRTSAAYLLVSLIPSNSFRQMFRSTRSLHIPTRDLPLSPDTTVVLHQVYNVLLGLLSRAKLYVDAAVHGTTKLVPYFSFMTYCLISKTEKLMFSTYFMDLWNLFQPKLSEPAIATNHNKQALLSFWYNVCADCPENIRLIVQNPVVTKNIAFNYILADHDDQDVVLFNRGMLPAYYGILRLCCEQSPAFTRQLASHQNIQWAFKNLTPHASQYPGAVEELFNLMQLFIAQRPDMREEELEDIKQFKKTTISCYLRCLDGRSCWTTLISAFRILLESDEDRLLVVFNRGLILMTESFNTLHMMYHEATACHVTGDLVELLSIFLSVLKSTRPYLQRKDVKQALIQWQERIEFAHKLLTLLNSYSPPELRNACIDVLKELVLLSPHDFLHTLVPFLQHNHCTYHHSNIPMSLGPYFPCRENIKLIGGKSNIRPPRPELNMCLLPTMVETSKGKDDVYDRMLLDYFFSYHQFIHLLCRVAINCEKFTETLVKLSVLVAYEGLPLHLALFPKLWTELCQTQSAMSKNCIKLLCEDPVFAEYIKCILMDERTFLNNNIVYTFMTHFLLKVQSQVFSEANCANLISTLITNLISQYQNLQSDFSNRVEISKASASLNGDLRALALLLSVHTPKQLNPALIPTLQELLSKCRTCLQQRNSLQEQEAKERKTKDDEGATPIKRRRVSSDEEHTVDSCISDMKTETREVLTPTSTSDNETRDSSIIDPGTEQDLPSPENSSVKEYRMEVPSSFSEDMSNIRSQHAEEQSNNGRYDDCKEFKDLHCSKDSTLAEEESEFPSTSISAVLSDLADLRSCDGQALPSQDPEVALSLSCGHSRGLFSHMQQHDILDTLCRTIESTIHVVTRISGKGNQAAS

O=C(CCl)Nc1ccc(F)cc1Cl
inactive: [1] -0.452 | [2] 0.0206 | [3] -0.165 | [4] 0.253 | [5] -0.129

From the supplement of paper PMC11732987, “Enantioselective OTUD7B fragment discovery through chemoproteomics screening and high-throughput optimisation” (Communications Chemistry, 2025)
